Here are results for 60 compounds from publication PMC4336329 (PLoS ONE, 2015).

Among all 310,000 compounds or so, about 14,000 (4.5%) showed an effect of 50% or more. The effect is printed as a negative number. Many of the other results were omitted from the sample, so strong results are more common in it than they were.
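Also: peak tail current of the secondary pulse compared with the same well before compound.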

human ether-à-go-go-related gene (hERG) potassium channel, sequence (Q12809 whole entry, looked up): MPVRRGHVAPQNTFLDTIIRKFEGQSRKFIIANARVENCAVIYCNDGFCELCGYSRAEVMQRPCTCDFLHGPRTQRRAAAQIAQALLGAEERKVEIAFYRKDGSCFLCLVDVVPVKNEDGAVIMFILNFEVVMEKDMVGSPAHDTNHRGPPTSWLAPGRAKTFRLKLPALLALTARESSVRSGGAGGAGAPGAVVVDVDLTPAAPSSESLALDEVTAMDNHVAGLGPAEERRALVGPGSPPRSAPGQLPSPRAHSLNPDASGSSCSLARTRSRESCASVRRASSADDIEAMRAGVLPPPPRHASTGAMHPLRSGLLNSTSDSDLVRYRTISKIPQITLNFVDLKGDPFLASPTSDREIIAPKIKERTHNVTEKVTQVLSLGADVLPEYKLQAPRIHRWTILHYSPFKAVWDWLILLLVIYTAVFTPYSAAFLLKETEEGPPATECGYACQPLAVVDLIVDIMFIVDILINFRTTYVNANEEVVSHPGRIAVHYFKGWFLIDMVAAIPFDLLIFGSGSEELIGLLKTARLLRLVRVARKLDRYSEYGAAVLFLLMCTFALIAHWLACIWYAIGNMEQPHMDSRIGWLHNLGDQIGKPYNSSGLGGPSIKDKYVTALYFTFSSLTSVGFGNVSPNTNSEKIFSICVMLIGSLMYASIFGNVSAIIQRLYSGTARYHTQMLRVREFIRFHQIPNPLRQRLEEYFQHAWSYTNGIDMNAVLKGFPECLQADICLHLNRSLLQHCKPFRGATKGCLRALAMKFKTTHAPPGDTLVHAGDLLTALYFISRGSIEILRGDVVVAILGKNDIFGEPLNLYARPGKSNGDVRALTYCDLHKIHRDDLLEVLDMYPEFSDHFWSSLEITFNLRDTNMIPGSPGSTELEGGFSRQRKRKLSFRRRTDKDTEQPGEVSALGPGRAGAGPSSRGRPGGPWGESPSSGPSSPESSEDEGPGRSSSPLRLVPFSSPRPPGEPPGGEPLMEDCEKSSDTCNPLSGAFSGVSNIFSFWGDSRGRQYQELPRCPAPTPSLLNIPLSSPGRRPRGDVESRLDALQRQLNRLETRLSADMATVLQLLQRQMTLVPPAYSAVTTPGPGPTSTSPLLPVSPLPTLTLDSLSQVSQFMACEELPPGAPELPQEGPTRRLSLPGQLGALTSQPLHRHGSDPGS

The assay concerns the target human ether-à-go-go-related gene (hERG) potassium channel (human, UniProt Q12809). The assay is described as follows: primary screen, population patch clamp on CHO cells stably expressing hERG; higher = less effect of the substance.
Turning to `O=C(NCC(=O)N1CCN(c2ccccc2F)CC1)c1ccc(Br)o1`, the “hERG current change (%, negative = inhibition) at 10uM” value worked out at -39.1%.
Under `Cc1ccc(S(=O)(=O)N(C)C)cc1NC(=O)C1CCCC1` stands 2.05%.
Under `COc1cccc(C(C(=O)NC2CCCC2)N(Cc2cccnc2)C(=O)Cc2cccs2)c1` (stereo not drawn) stands -5.67%; under `Cc1nn2c(NCCCN(C)C)c3c(nc2c1-c1ccccc1)CCC3`, -59.4%.
Under `Cc1c(/C=N\NC(=O)C2COc3ccc(C(C)(C)C)cc3O2)c2ccccc2n1C` (stereo not drawn) stands 14%; under `CCCCCCC(=O)N1C/C=C\C(c2ccc(OC)cc2)N(Cc2ccc(F)cc2)C(=O)C1` (stereo not drawn), -43.7%.
For `CCOc1ccccc1CN1CCN(Cc2ccc3cc(F)ccc3n2)CC1CCO` (stereo not drawn), the “hERG current change (%, negative = inhibition) at 10uM” value is -65.7%.
With `CC(C)N1CCC(N2CCN(Cc3ccc(-c4ccccc4Cl)o3)CC2CCO)CC1` (stereo not drawn), the “hERG current change (%, negative = inhibition) at 10uM” value is reported as -66.6%.
The result for `Cn1ccc(C(=O)Nc2ccc3c(c2)OCCO3)n1` reads 21.9%; that for `CCOC(=O)CN1CC23C=CC(O2)C(C(=O)Nc2ccc4c(c2)OCO4)C3C1=O` (stereo not drawn), 4.95%.
Under `COc1ccc(C(=O)N2CCc3cc(OC)c(OC)cc3C2c2ccc(OC)c(OC)c2)cc1OC` (stereo not drawn) stands 1.43%; under `Cc1ccc(NC(=O)c2cccc(S(=O)(=O)N(C)c3ccccc3)c2)cc1S(=O)(=O)N1CCOCC1`, 9.04%; under `CC(C)CNC(=O)CCc1nc(-c2ccccc2)no1`, 10.4%.
Under `COc1ccc(-c2coc3c(CN4CCOCC4)c(O)ccc3c2=O)cc1` stands -21.1%; under `Cn1nc(-c2ccccc2F)c2cc(C(=O)N3CCN(C(=O)c4ccco4)CC3)sc21`, -57.2%; under `COc1c(C)cccc1C(=O)Nc1ccc(CN2CCCCC2)cc1`, -30.7%.
For the compound `CN(C)c1ccc(C2Nc3ccccc3C(=O)N2NS(C)(=O)=O)cc1` (stereo not drawn), the “hERG current change (%, negative = inhibition) at 10uM” value is 14.2%.
Consider `NC(=O)c1cc(S(=O)(=O)N2CCN(c3ccc([N+](=O)[O-])cc3)CC2)cs1`, for which the “hERG current change (%, negative = inhibition) at 10uM” value is listed as -74.4%.
Under `O=S(=O)(c1ccc(Br)c2ccccc12)N1CCOCC1` stands -11.8%.
The result for `O=c1[nH]cccc1-c1nc2cc(Cl)ccc2n1Cc1ccccc1` reads -12%; that for `Cc1ccc(C)c(NS(=O)(=O)c2ccc3c(c2)NC(=O)CCS3)c1`, -15%; that for `Cc1cccc(C(=O)N[C@H](C(=O)Nc2nc3ccccc3[nH]2)C(C)C)c1`, 3.32%.
The result for `Cn1cnnc1SCC(=O)Nc1ccccc1C(=O)NC1CCCC1` reads 11.8%.
For the compound `CC1(C)Cc2c(C#N)c(N3CCOCC3)nc(-c3ccccc3)c2CO1`, the “hERG current change (%, negative = inhibition) at 10uM” value is on record as -12.1%.
With `CCC(C)(C)NC(=O)C1c2ccccc2Oc2ccccc21`, the “hERG current change (%, negative = inhibition) at 10uM” value stood at 23%.
Under `CCOC(=O)c1c(CN2CCOCC2)n(C)c2cc(Br)c(O)c(CN(C)C)c12.Cl` stands -26.6%.
The result for `Cc1ccc(OCCCCN2CCCCC2)cc1` reads -12.1%; that for `O=C(/C=C/c1c(Cl)cccc1Cl)N1CCN(c2ncccn2)CC1`, -72.7%; that for `Cc1cc(C)n2nc3nc(N4CCCC4)nc(-c4ccccc4)c3c2n1`, 7.37%.
Under `CCN1CCc2c(sc(NC(=O)C3CCCCC3)c2C(=O)OC)C1.Cl` stands -17.4%; under `Cc1cc(C(=O)Nc2cccc3ccccc23)c(C)o1`, 4.69%; under `CC(C)c1ccc(/C=C2\SC(=O)N(CC(=O)NC3C=CS(=O)(=O)C3)C2=O)cc1` (stereo not drawn), 5.89%.
For the compound `O=C(NCCCc1ccccc1)C(=O)NCC1OCCN1S(=O)(=O)c1cc(F)ccc1F` (stereo not drawn), the “hERG current change (%, negative = inhibition) at 10uM” value is on record as -15%.
`COc1cc2c(cc1OC)C(C)N(S(=O)(=O)c1cccs1)CC2` (stereo not drawn): the “hERG current change (%, negative = inhibition) at 10uM” value is recorded as -12.9%.
For `CCCOc1ccc(Cn2ccnc2)cc1[N+](=O)[O-]`, the “hERG current change (%, negative = inhibition) at 10uM” value is -52.3%.
The result for `COc1ccc(N2CC(C(=O)Nc3nc(-c4ccccc4)c(C(C)=O)s3)CC2=O)c(OC)c1` (stereo not drawn) reads -0.242%.
Under `COc1ccc(-c2nc(C(=O)NCCCN3CCOCC3)cc3c2[nH]c2ccccc23)cc1OC` stands -72.2%; under `CC(=O)c1csc(CS(=O)(=O)c2ccccn2)n1`, 5.4%; under `CC(C)=CCN1CCN(CCCn2cccn2)CC1CCO` (stereo not drawn), -11.8%.
The result for `CCOc1ccc(NC(=O)CN2CCN(CC(=O)Nc3cccc(F)c3)CC2)cc1` reads -86.3%.
As to `COc1ccc(CN2CCNC(=O)C2CC(=O)NCCCn2nnc3ccccc32)cc1C` (stereo not drawn), the “hERG current change (%, negative = inhibition) at 10uM” value was -2.87%.
The result for `COc1ccc2nc(NC(=O)C3COc4ccccc4O3)sc2c1` (stereo not drawn) reads 0.282%; that for `Cc1cc(C)c(NC(=O)C2CCN(C(=O)c3ccco3)CC2)c(C)c1`, 19.9%; that for `CCN1CCN(C(=O)/C=C/c2ccc(OC)cc2)CC1`, -19.1%.
Under `CC(=O)Nc1ccc(NC(=O)c2ccc(COc3ccccc3Br)o2)cc1` stands 17.1%; under `CN(Cc1ccccn1)C(=O)C1CCC(=O)N(Cc2cccc(F)c2)C1` (stereo not drawn), 6.47%; under `Cc1nc2sc(C(c3cccs3)N3CCN(c4ccccc4)CC3)c(O)n2n1` (stereo not drawn), -9.85%.
`CCOC(=O)c1ccc(NC(=O)C2CCN(C(=O)c3ccc(OC)c(OC)c3)CC2)cc1`: the “hERG current change (%, negative = inhibition) at 10uM” value is recorded as -58.7%.
Under `NC(=O)C1CCN(Cc2nc(-c3ccccc3)no2)CC1` stands -14.1%; under `CSc1ccc(CNC(C)C(O)c2ccccc2)cc1.Cl` (stereo not drawn), -51.4%; under `COc1ccc(/C=N/Nc2nnc(Cc3ccc(OC)c(OC)c3)c(=O)[nH]2)cc1OC`, 18.9%.
As to `Cc1cc(C)n(C(=O)CNC(=O)C(c2ccccc2)c2ccccc2)n1`, the “hERG current change (%, negative = inhibition) at 10uM” value is recorded as -3%.
The result for `CC(=O)Nc1ccc(CN2CCN(CCc3ccccc3)C(CCO)C2)cc1` (stereo not drawn) reads -51.8%; that for `CCOc1ccc(/C=N/NC(=O)c2ccccc2O)cc1CN1CC2CC(C1)c1cccc(=O)n1C2` (stereo not drawn), -16.7%.
The result for `CN(C)c1nc(NCc2ccccc2)nc(N/N=C/c2ccc(Br)cc2)n1` reads 13.3%.
Under `Cc1cc(N2CCN(C)CC2)nc2ccc(NC(=S)NCc3cccs3)cc12` stands -56.3%; under `O=S1OCCN1c1ccccc1` (stereo not drawn), 10.4%.
For the compound `Cc1ccc(NC(C)C(=O)N/N=C/c2ccc([N+](=O)[O-])s2)cc1` (stereo not drawn), the “hERG current change (%, negative = inhibition) at 10uM” value is 8.3%.
The result for `CN1C(c2ccc(F)cc2)=CS/C1=C(\C#N)c1nnc2n1-c1ccccc1SC2` reads -45.5%; that for `Cc1cc([N+](=O)[O-])ccc1NC(=O)C(C)N1CCN(c2ccccn2)CC1` (stereo not drawn), -71.4%.
